Results reported in PubChem BioAssay AID1159580 (chemical genetic matrix, 2015).
Values joined by “and” are separate entries in the source; they are usually repeats but may differ in a detail not shown here. Identical values can stand only once. Hit rate of the full screen: of about 5,500 compounds, about 2,000 (36%) were called active. Not shown: some 18% with an inconclusive outcome. The list shows a part of the results. A number with no mark means an inactive call. Cut-off read from the data, not from the text of the source: active = normalized growth mostly below about 0.91 (no sharp cut-off); inconclusive = no clear call, values can overlap the other calls; inactive = mostly above about 0.92.

Assay: chemical genetic growth profiling, strain panel (AID 1159580);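 note: tested at 20 µM; growth read once vehicle control cultures reached saturation at 30 °C; 1 = growth at the plate median or of vehicle wells; lower values mean less growth of the strain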
Details: S. cerevisiae deletion strains, growth OD

Work on `O=[N+]([O-])c1cc([As](=O)(O)O)ccc1O` yielded a normalized growth (locus YAL013W, strain DEP1, hits give low values) of 0.987, a normalized growth (locus YAL021C, strain ccr4, hits give low values) of 0.965 and a normalized growth (locus YAL026C, strain drs2, hits give low values) of 0.975. For the same compound, the normalized growth (locus YAL030W, strain snc1, hits give low values) was 0.971, the normalized growth (locus YBL061C, strain skt5, hits give low values) was 0.979 and the normalized growth (locus YBR009C, strain hhf1, hits give low values) was 0.975. It also gave a normalized growth (locus YBR021W, strain FUR4, hits give low values) of 1.01, a normalized growth (locus YBR023C, strain chs3, hits give low values) of 0.986 and a normalized growth (locus YBR171W, strain sec66, hits give low values) of 0.946. It also gave a normalized growth (locus YBR229C, strain ROT2, hits give low values) of 1, a normalized growth (locus YBR231C, strain swc5, hits give low values) of 0.946 and a normalized growth (locus YBR279W, strain paf1, hits give low values) of 0.963. It also gave a normalized growth (locus YCL011C, strain gbp2, hits give low values) of 0.991, a normalized growth (locus YCL016C, strain dcc1, hits give low values) of 0.99 and a normalized growth (locus YCL029C, strain bik1, hits give low values) of 0.914. It also gave a normalized growth (locus YCL069W, strain vba3, hits give low values) of 0.967, a normalized growth (locus YCR088W, strain abp1, hits give low values) of 0.975 and a normalized growth (locus YDL005C, strain med2, hits give low values) of 0.972. The normalized growth (locus YDL035C, strain GPR1, hits give low values) was 1, the normalized growth (locus YDL040C, strain nat1, hits give low values) was 0.958 and the normalized growth (locus YDL074C, strain BRE1, hits give low values) was 0.977. For the same compound, the normalized growth (locus YDL101C, strain DUN1, hits give low values) was 1, the normalized growth (locus YDL134C, strain PPH21, hits give low values) was 0.989 and the normalized growth (locus YDL185W, strain tfp1, hits give low values) was 0.978. The normalized growth (locus YDL192W, strain arf1, hits give low values) was 0.214 (active), the normalized growth (locus YDR001C, strain nth1, hits give low values) was 0.967 and the normalized growth (locus YDR069C, strain doa4, hits give low values) was 0.945. The normalized growth (locus YDR101C, strain arx1, hits give low values) was 0.759 (active), the normalized growth (locus YDR137W, strain rgp1, hits give low values) was 0.984 and the normalized growth (locus YDR150W, strain NUM1, hits give low values) was 0.987. For the same compound, the normalized growth (locus YDR159W, strain sac3, hits give low values) was 0.978, the normalized growth (locus YDR162C, strain NBP2, hits give low values) was 0.962 and the normalized growth (locus YDR195W, strain ref2) was 0.898. The normalized growth (locus YDR297W, strain sur2, hits give low values) was 0.971, the normalized growth (locus YDR318W, strain mcm21, hits give low values) was 0.0896 (active) and the normalized growth (locus YDR334W, strain swr1, hits give low values) was 0.958. For the same compound, the normalized growth (locus YDR335W, strain msn5, hits give low values) was 0.972, the normalized growth (locus YDR388W, hits give low values) was 0.112 (active) and the normalized growth (locus YDR392W, strain spt3, hits give low values) was 0.989. The normalized growth (locus YDR502C, strain sam2, hits give low values) was 0.247 (active), the normalized growth (locus YEL003W, strain gim4, hits give low values) was 0.963 and the normalized growth (locus YEL037C, strain rad23, hits give low values) was 0.953. It also gave a normalized growth (locus YEL061C, strain CIN8 (second series), hits give low values) of 0.971, a normalized growth (locus YEL061C, strain CIN8, hits give low values) of 0.993 and a normalized growth (locus YER015W, strain faa2, hits give low values) of 0.958. For the same compound, the normalized growth (locus YER016W, strain bim1, hits give low values) was 0.997, the normalized growth (locus YER110C, hits give low values) was 0.566 (active) and the normalized growth (locus YER111C, strain swi4, hits give low values) was 0.949. For the same compound, the normalized growth (locus YER155C, strain BEM2 (second series), hits give low values) was 0.953, the normalized growth (locus YER155C, strain BEM2, hits give low values) was 0.998 and the normalized growth (locus YER167W, strain BCK2, hits give low values) was 1.02. The normalized growth (locus YFR010W, strain ubp6, hits give low values) was 0.949, the normalized growth (locus YGL078C, strain dbp3, hits give low values) was 0.406 (active) and the normalized growth (locus YGL086W, strain mad1, hits give low values) was 0.0902 (active). For the same compound, the normalized growth (locus YGL167C, strain pmr1, hits give low values) was 0.971, the normalized growth (locus YGL173C, strain kem1, hits give low values) was 0.964 and the normalized growth (locus YGL227W, strain vid30, hits give low values) was 0.964. For the same compound, the normalized growth (locus YGL240W, strain doc1, hits give low values) was 0.946, the normalized growth (locus YGL248W, strain PDE1, hits give low values) was 0.992 and the normalized growth (locus YGL253W, strain hxk2, hits give low values) was 0.963. For the same compound, the normalized growth (locus YGR078C, strain PAC10, hits give low values) was 0.958, the normalized growth (locus YGR135W, strain pre9, hits give low values) was 0.089 (active) and the normalized growth (locus YGR229C, strain SMI1, hits give low values) was 0.981. For the same compound, the normalized growth (locus YGR252W, strain gcn5, hits give low values) was 0.255 (active), the normalized growth (locus YHR013C, strain ard1, hits give low values) was 0.986 and the normalized growth (locus YHR027C, strain rpn1, hits give low values) was 0.972. The normalized growth (locus YHR030C, strain SLT2, hits give low values) was 0.998 and 1.06, the normalized growth (locus YHR079C, strain IRE1 (second series), hits give low values) was 0.791 (active) and the normalized growth (locus YHR079C, strain IRE1, hits give low values) was 1.09. The normalized growth (locus YHR094C, strain hxt1, hits give low values) was 0.25 (active), the normalized growth (locus YHR129C, strain ARP1, hits give low values) was 0.999 and the normalized growth (locus YHR142W, strain chs7, hits give low values) was 0.968. For the same compound, the normalized growth (locus YHR200W, strain rpn10, hits give low values) was 0.26 (active), the normalized growth (locus YIL066C, strain RNR3, hits give low values) was 1.04 and the normalized growth (locus YIL073C, strain SPO22, hits give low values) was 1.06. The normalized growth (locus YIL125W, strain kgd1, hits give low values) was 0.521 (active), the normalized growth (locus YIR030C, strain dcg1, hits give low values) was 0.629 (active) and the normalized growth (locus YJL092W, strain hpr5, hits give low values) was 0.969. The normalized growth (locus YJL095W, strain BCK1 (second series), hits give low values) was 0.966, the normalized growth (locus YJL095W, strain BCK1, hits give low values) was 0.999 and 1.02 and the normalized growth (locus YJL115W, strain asf1, hits give low values) was 0.962. It also gave a normalized growth (locus YJL129C, strain trk1, hits give low values) of 0.936, a normalized growth (locus YJL134W, strain LCB3, hits give low values) of 0.991 and a normalized growth (locus YJL154C, strain vps35, hits give low values) of 0.945. The normalized growth (locus YJL164C, strain tpk1, hits give low values) was 1, the normalized growth (locus YJL166W, strain qcr8, hits give low values) was 0.977 and the normalized growth (locus YJL168C, strain set2, hits give low values) was 0.453 (active). It also gave a normalized growth (locus YJL187C, strain SWE1 (second series), hits give low values) of 1, a normalized growth (locus YJL187C, strain SWE1, hits give low values) of 0.964 and a normalized growth (locus YJR043C, strain POL32, hits give low values) of 1.02. For the same compound, the normalized growth (locus YJR066W, strain TOR1, hits give low values) was 0.989.
